Measured values taken from PubChem BioAssay AID619 (University of Pittsburgh Molecular Library Screening Center, 2007).
Out of some 97,000 compounds screened, about 520 (0.54%) were called active.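 How the source made its calls: active means inhibition of 50% or more in the single-concentration screen; inactive means inhibition below 50%.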 The full list was thinned out, with actives kept by preference.

These molecules were tested against Serine/threonine-protein kinase PLK1 (Homo sapiens) (UniProt P53350) (assay: human PLK1 kinase inhibitors, primary screen, biochemical, TR-FRET (AID 619;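 further: 0% = DMSO max control and 100% = H-89 dihydrochloride min control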)). Settings: recombinant PLK1 kinase, TR-FRET peptide phosphorylation; at 10 µM; hits give high values.
Chain of Serine/threonine-protein kinase PLK1 (Homo sapiens) (P53350 whole entry, looked up): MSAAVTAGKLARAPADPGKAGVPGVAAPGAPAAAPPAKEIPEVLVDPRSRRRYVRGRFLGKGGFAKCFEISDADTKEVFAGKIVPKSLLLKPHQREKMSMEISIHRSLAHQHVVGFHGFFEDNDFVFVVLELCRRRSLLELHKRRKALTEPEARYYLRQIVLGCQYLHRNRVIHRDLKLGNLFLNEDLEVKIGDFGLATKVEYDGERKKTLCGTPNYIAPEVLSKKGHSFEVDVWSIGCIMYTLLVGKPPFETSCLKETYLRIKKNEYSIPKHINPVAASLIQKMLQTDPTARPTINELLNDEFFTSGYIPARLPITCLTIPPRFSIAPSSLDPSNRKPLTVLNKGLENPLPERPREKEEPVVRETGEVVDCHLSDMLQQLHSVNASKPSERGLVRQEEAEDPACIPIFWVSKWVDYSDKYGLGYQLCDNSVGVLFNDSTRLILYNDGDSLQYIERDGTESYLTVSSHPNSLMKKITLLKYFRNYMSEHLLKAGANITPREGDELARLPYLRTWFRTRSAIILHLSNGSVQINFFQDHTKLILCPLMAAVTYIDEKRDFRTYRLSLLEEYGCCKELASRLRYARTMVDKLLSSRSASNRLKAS
In the case of CC(=O)Nc1ccc(NC(=O)c2sc3nc4c(c(-c5ccc(C)cc5)c3c2N)CCC4)cc1, the inhibition is reported as -27.3% (inactive).
With Cc1cccc(S(=O)(=O)CC(=O)Nc2nc(-c3ccccc3)cs2)c1 the inhibition was -1.62% (inactive).
COc1ccc(-c2nc(CS(=O)CC(=O)NCc3ccccn3)c(C)o2)cc1 (centres undefined) was tested, and the inhibition was -9.42% (inactive).
Cc1ccoc1C(=O)Nc1cccc(Oc2ccccc2)c1 was tested, and the inhibition was 1.94% (inactive).
CCn1c(SCCC(C)C)nnc1-c1c[nH]c2ccccc12 was tested, and the inhibition was 57.8% (active).
COC(=O)C1C(=O)NCC1c1ccc(C)cc1 (centres undefined) was tested, and the inhibition was -7.84% (inactive).
CCN1CCN(C(=O)c2cc3cc4ccc(OC)cc4nc3s2)CC1 was tested, and the inhibition was -4.82% (inactive).
O=C(Nc1ccc2c(c1)OCCO2)C(c1ccc(F)cc1)N1CCCCC1 (centres undefined) was tested, and the inhibition was 1.96% (inactive).
COc1ccc(C(=O)Nc2ncc3c(n2)-c2ccccc2CC3)cc1 was tested, and the inhibition was -1.84% (inactive).
For COc1ccc(Oc2coc3cc(OC(=O)c4cncc(Br)c4)ccc3c2=O)cc1, the inhibition was -8.95% (inactive).
For CCSc1nnc(NC(=O)Cc2ccccc2OC)s1, the inhibition was -15.2% (inactive).
For Cc1ccc(-c2nc(CS(=O)CC(=O)NC3CCCC3)c(C)o2)cc1 (centres undefined), the inhibition was 62.6% (active).
With O=C(Nc1cccc(F)c1)c1ccc(S(=O)(=O)N2CCCC2)cc1 the inhibition was 72.1% (active).
With CCCC(=O)C1CCN(Cc2ccccc2)CC1 the inhibition was -5.07% (inactive).
In the case of Cn1nc(C(F)(F)F)c(C(=O)Nc2cccc(C(F)(F)F)c2)c1SCc1ccc(Cl)cc1, the inhibition is reported as -9.84% (inactive).
With CCCc1nnc(NC(=O)CN2C(=O)c3ccccc3S2(=O)=O)s1 the inhibition was -11% (inactive).
In the case of CC(C)C[C@@H](N)c1nnc(SCC(=O)c2ccc(Cl)cc2)o1, the inhibition is reported as -3.08% (inactive).
For COc1ccc(CC(=O)Nc2sc(Cc3ccccc3)c(C)c2C(N)=O)cc1, the inhibition was -12% (inactive).
In the case of O=C(Nc1ccc(F)c(Cl)c1)C1CCN(S(=O)(=O)c2cccnc2)CC1, the inhibition is reported as -7.65% (inactive).
Cc1ccc(S(=O)(=O)NCC(C)NS(C)(=O)=O)cc1 (centres undefined) was tested, and the inhibition was -7.03% (inactive).
COc1ccc(C2CC(c3ccc(C)cc3)Nc3nc(N)nn32)cc1 (centres undefined) was tested, and the inhibition was -3.47% (inactive).
COc1ccc(NC(=O)Cn2nnc(C(=O)NCCc3ccc(OC)c(OC)c3)c2N)cc1 was tested, and the inhibition was -3.12% (inactive).
O=C(c1ccc(F)cc1)c1c[nH]c(C(=O)NCc2cccnc2)c1 was tested, and the inhibition was 3.12% (inactive).
For COc1ccc(Nc2nc(Cl)nc(NCc3ccco3)n2)cc1, the inhibition was -10.4% (inactive).
In the case of Cc1ccccc1CSCCNC(=O)c1ccc(Cl)c(S(=O)(=O)N2CCOCC2)c1, the inhibition is reported as -1.84% (inactive).
With CCOC(=O)N1CCC(N(CCOC)C(=O)Nc2ccc(C)c(C)c2)CC1 the inhibition was -7.06% (inactive).
For Cc1ccc(-n2c(=O)cc(N3CCN(Cc4ccccc4)CC3)[nH]c2=O)cc1, the inhibition was -1.26% (inactive).
In the case of FC(F)(F)c1cc(C(F)(F)F)c2ccc(N3CCN(c4ccccc4)CC3)nc2n1, the inhibition is reported as -4.18% (inactive).
With C=CCn1cnc2scc(-c3ccccc3)c2c1=O the inhibition was -17.6% (inactive).
In the case of COc1ccc(NCc2nnc(SCc3ccccc3)n2-c2ccc(OC)cc2)cc1, the inhibition is reported as -14.5% (inactive).
With CCOC(=O)N1CCN(C(c2cccnc2)c2ccc3cccnc3c2O)CC1 (centres undefined) the inhibition was 5.49% (inactive).
With COC(=O)/C=C/C(=O)NCc1ccco1 the inhibition was -9.17% (inactive).
In the case of CCC(C)Sc1nc(C)nc2c1c(=O)n(C)c(=O)n2C (centres undefined), the inhibition is reported as 52.6% (active).
Cn1c(=O)c2c(SCC(=O)N3CCOCC3)nc(C3CC3)nc2n(C)c1=O was tested, and the inhibition was 36.6% (inactive).
For COC(=O)CNS(=O)(=O)c1ccc(OC)cc1, the inhibition was -2.7% (inactive).
O=C(/C=C/c1ccccc1)N/C(=C/c1ccccc1)C(=O)Nc1ccccc1O was tested, and the inhibition was -4.44% (inactive).
In the case of CN(C(=O)CSc1nnc(N)s1)c1c(N)n(Cc2ccccc2)c(=O)[nH]c1=O, the inhibition is reported as -0.95% (inactive).
For CCOC(=O)c1c(C)oc2cc(Br)c(OCC(N)=O)cc12, the inhibition was -3.79% (inactive).
For C[N+]1(CCNC(=O)/C=N/O)CCCCC1, the inhibition was 95.9% (active).
In the case of CCOc1ccc(S(=O)(=O)N2CCCCCC2)c2ccccc12, the inhibition is reported as -17.7% (inactive).
For Fc1ccc(N2N=C(c3cccs3)CC2c2ccco2)c(F)c1 (centres undefined), the inhibition was -0.33% (inactive).
For CCC(C)NC(=O)CCCc1ccccc1 (centres undefined), the inhibition was 3.26% (inactive).
With COc1ccc2ccccc2c1CNCc1ccccn1 the inhibition was -6.16% (inactive).
In the case of Cc1onc(-c2ccccc2)c1C(=O)Nc1ccccc1C#N, the inhibition is reported as 66.8% (active).
In the case of COC(=O)C1=C(C)N=C2SC(C)C(=O)N2C1/C=C/c1ccccc1 (centres undefined), the inhibition is reported as -12.6% (inactive).
For CCOC(=O)N1CCN(S(=O)(=O)c2ccc(C(=O)Nc3ccc(F)cc3F)cc2)CC1, the inhibition was -7.78% (inactive).
With CCN1CCN(C(=O)C2(NC(=O)Nc3cccc(F)c3)CCCCC2)CC1 the inhibition was -9.1% (inactive).
O=C(CSc1ncnc2c1cnn2CCc1ccccc1)Nc1ccc(F)cc1 was tested, and the inhibition was -7.32% (inactive).
In the case of CCOC(=O)c1c(NC(=S)Nc2ccccc2)sc2c1CCN(C)C2, the inhibition is reported as -13.1% (inactive).
With CC(C)=CC(=O)Nc1nnc(-c2ccc(F)cc2)s1 the inhibition was -17.5% (inactive).
In the case of CC(=O)C1=C(C)NC(=O)NC1c1cc(Br)ccc1OCC#N (centres undefined), the inhibition is reported as -9.62% (inactive).
With COc1ccc(C2=Nc3cc(C)ccc3OC2)cc1 the inhibition was -6.91% (inactive).
With CCCc1nc2scc(-c3ccc(C)cc3)c2c(=O)n1N the inhibition was 5.26% (inactive).
For CC1C/C(=N/NC(=O)c2cccs2)CC(C)(C)C1 (centres undefined), the inhibition was -10.1% (inactive).
For CCN1C(=O)/C(=C2/Sc3ccc(OC)cc3N2C)SC1=Nc1ccc(C)cc1, the inhibition was -9.58% (inactive).
For C=CCNc1nc(N)c(C(=C(C#N)C#N)c2ccccc2)s1, the inhibition was -9.14% (inactive).
COc1ccc2[nH]cc(/C=C(/C#N)S(=O)(=O)c3ccccc3)c2c1 was tested, and the inhibition was 0.68% (inactive).
With O=C(CCS(=O)(=O)c1ccccc1)Nc1nc2c(s1)CCCC2 the inhibition was 68.7% (active).
With Cc1ccc(-n2c(CNc3ccc(F)cc3)nnc2SCC(=O)N2CCOCC2)cc1 the inhibition was -8.34% (inactive).
For O=C(O)CCC(=O)NCc1ccc(C(=O)O)cc1, the inhibition was -9.7% (inactive).
CC1CN(c2cc(=O)n(Cc3ccc(F)cc3)c(=O)[nH]2)CC(C)O1 (centres undefined) was tested, and the inhibition was 70.7% (active).
For Nc1ccc(-n2nncc2-c2ccco2)cc1, the inhibition was -4.39% (inactive).
With Cc1c(Nc2nc3ccccc3nc2NS(=O)(=O)c2cccs2)c(=O)n(-c2ccccc2)n1C the inhibition was -2.91% (inactive).
With O=c1cc(C(F)(F)F)[nH]c(=O)n1C1CCCCC1 the inhibition was -12.1% (inactive).
Cc1ccc(S(=O)(=O)N(C)CC(=O)NC2CCCC2)cc1 was tested, and the inhibition was -5.15% (inactive).
COC(=O)c1ccc(CSc2nnc(NC(C)C)s2)cc1 was tested, and the inhibition was -15% (inactive).
In the case of CN1CCN(c2ccc(NC(=O)COc3ccc(Cl)cc3Cl)cc2)CC1, the inhibition is reported as 3% (inactive).
For C=CCNC(=S)N/N=C/c1ccc(OCc2ccccc2)cc1, the inhibition was 7.95% (inactive).
For Cc1ccc(NC(=S)Nc2ncccc2C)c(C)c1, the inhibition was -6.19% (inactive).
For O=c1[nH]c(CCl)nc2cc(-c3ccc(Cl)cc3)sc12, the inhibition was -15.1% (inactive).
For Cc1cccc(N2C(=O)C3C(c4ccccc4)OC4(C(=O)c5ccccc5C4=O)C3C2=O)c1 (centres undefined), the inhibition was -6.04% (inactive).
With CCCc1nnc(NC(=O)c2cccs2)s1 the inhibition was -6.49% (inactive).
With CC(=O)c1cn(CCCCCCCCCCn2cc(C(C)=O)c(=O)[nH]c2=O)c(=O)[nH]c1=O the inhibition was -6.55% (inactive).
In the case of COc1ccc(C2Nc3ccccc3C(=O)N2Cc2ccccc2)cc1Cn1nnc2ccccc21 (centres undefined), the inhibition is reported as -11.2% (inactive).
For Cc1cc(C)c(OCC(=O)N/N=C/c2ccco2)c(C)c1, the inhibition was 6.14% (inactive).
In the case of CC(c1ccccc1)n1c(NCCCn2ccnc2)nc2c1c(=O)[nH]c(=O)n2C (centres undefined), the inhibition is reported as -13.2% (inactive).
For CCC(C)(C)n1nnnc1CN1CCN(c2nc3ccc(C)cc3cc2C#N)CC1, the inhibition was -9.44% (inactive).
CN1/C(=C\C=C2\N=C(c3ccc(F)cc3)OC2=O)C(C)(C)c2ccccc21 was tested, and the inhibition was -25.2% (inactive).
In the case of Cc1ccc2nc(SC(C)C(=O)NCc3ccco3)[nH]c2c1 (centres undefined), the inhibition is reported as 1.32% (inactive).
In the case of O=C(CN1C(=O)c2ccccc2S1(=O)=O)N1CCc2ccccc21, the inhibition is reported as -11.2% (inactive).
With COCc1nnc(NC(=O)CS(=O)(=O)Cc2ccccc2)s1 the inhibition was -4.96% (inactive).
For Cc1ccc(C(=O)N/C(=C/C=C/c2ccccc2)C(=O)NCc2ccco2)cc1, the inhibition was -5.76% (inactive).
O=C(NCCCCCCCCCNC(=O)C(F)(F)F)C(F)(F)F was tested, and the inhibition was -9% (inactive).
In the case of CCOC(=O)Nc1ccc2c(c1)N(C(=O)CCN1CCN(CCO)CC1)c1ccccc1CC2, the inhibition is reported as -25.9% (inactive).
In the case of Cc1ccnc(N2C(=O)c3ccccc3C2Nc2ccc3c(c2)OCCO3)c1 (centres undefined), the inhibition is reported as 75.7% (active).
In the case of CC1CSc2nnc(CCc3ccccc3)n21 (centres undefined), the inhibition is reported as 85.2% (active).
With COc1ccccc1CNC(=O)c1ccc(SC)cc1OC the inhibition was -11.5% (inactive).
For O=C(CNC(=O)Cc1ccccc1)NCC(=O)OCC(=O)c1ccccc1Cl, the inhibition was -4.92% (inactive).
For CCN(CC)C(=O)CSc1nnc(C2CCCCC2)o1, the inhibition was -6.95% (inactive).
With CCc1c(C)nc2cc(C)[nH]n2c1=O the inhibition was -1.93% (inactive).
For COc1ccc(C(=O)c2c(C)oc3cc([N+](=O)[O-])c(O)c([N+](=O)[O-])c23)cc1, the inhibition was -2.19% (inactive).
CCNC(=S)N1CCN(C(=O)c2ccco2)CC1 was tested, and the inhibition was -10.9% (inactive).
For Cc1ccc(N2C(=O)C(Cc3ccccc3)NC2=S)cc1 (centres undefined), the inhibition was -4.76% (inactive).
COc1ccccc1NS(=O)(=O)N(C)C was tested, and the inhibition was -7.41% (inactive).
